# Experimental data: PubChem BioAssay
# Calls of active or inactive are those of the source. Unless noted, how the calls were made is not given here.
# Key:
# [1] = system: Wnt5a (protein binding on small-molecule microarray); test: small molecules binding Wnt5a protein – biophysical, small-molecule microarray, 635/667 nm fluorescence, primary screen (AID 1142); settings: 635 nm fluorescence, higher = more signal;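 further: fluorescence read at 667 nm with signal to noise per printed feature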
# [2] = ATP-based viability of Huh7 replicon cells – cell-based, CellTiter-Glo luminescence, basal, 48 h, cytotoxicity control for HCV replication inhibitor project, primary screen (AID 1143); settings: higher = more signal, called active from +8 up or from −8 down;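 further: Huh7 hepatoma cells carrying a hepatitis C replication reporter with no stimulus; test concentration not given here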
# [3] = Pseudomonas biofilm growth suppression – PAO1 strain, BacTiter-Glo luminescence, LB-PBS, primary screen (AID 1144); settings: P. aeruginosa PAO1 biofilm, 12 h, higher = more signal
# [4] = basal CRE-LacZ reporter activity in PC12 – cell-based, unstimulated, primary screen (AID 1145); settings: no forskolin, luminescence, 4.5 h, higher = more signal, called active from +8 up or from −8 down
# [5] = forskolin-driven CRE-LacZ activity in PC12 – cell-based, CRE-LacZ reporter, forskolin-stimulated, primary screen (AID 1146); settings: luminescence, 4.5 h, higher = more signal, called active from +8 up or from −8 down;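 further: PC12 cells with 6xCRE LacZ reporter stimulated by forskolin 10 µM; beta-galactosidase reporter signal reflecting CREB driven transcription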
# [6] = target: Streptavidin (Streptomyces avidinii) (UniProt P22629); test: compounds binding control protein streptavidin – biophysical, small-molecule microarray, 635/667 nm fluorescence, artefact control for SMM compound annotation, primary screen (AID 1147); settings: higher = more signal;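 further: signal reflects streptavidin binding to arrayed compounds as a control protein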
# [7] = probe aInhba binding on compound microarray – biochemical, small-molecule microarray, 635/667 nm fluorescence, primary screen (AID 1148); settings: higher = more signal;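 further: score merges 667nm spot fluorescence with signal-to-noise for antibody binding to printed compounds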
# Torsin-1A (Homo sapiens) [8] = target: Torsin-1A (Homo sapiens) (UniProt O14656); test: TOR1A wild-type binding on microarray – cell lysate, small-molecule microarray, lysate, 635/667 nm, primary screen (AID 1149); settings: COS7 hTOR1A-WT lysate, 635 nm fluorescence, higher = more signal
# Torsin-1A (Homo sapiens) [9] = target: Torsin-1A (Homo sapiens) (UniProt O14656); test: torsin A mutant lysate binding on microarrays – cell lysate, small-molecule microarray, COS7 lysate, 635/667 nm fluorescence, primary screen (AID 1150); settings: COS7 hTOR1A mutant lysate, 635 nm fluorescence, higher = more signal;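 further: score pools 667 nm emission and signal to noise measuring lysate protein binding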
# [10] = system: Sonic hedgehog protein (Shh); test: Sonic hedgehog microarray binding compounds – biochemical, small-molecule microarray, 635/667 nm fluorescence, primary screen (AID 1151); settings: 635 nm fluorescence, higher = more signal;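 further: Shh protein binding to compounds spotted on small-molecule microarray slides; score combines spot fluorescence intensity with signal-to-noise across triplicate slides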
# [11] = optical density shifts of acrAB sulA E. coli – strain DRC41, OD650, 48 h, E. coli filamentation inducer project, primary screen (AID 1152); settings: higher = more signal, called active from +8 up or from −8 down;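 further: E. coli MC1000 strain DRC41 lacking acrAB efflux pump and sulA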
# [12] = probe aLefty1 binding on compound microarray – biochemical, small-molecule microarray, 635/667 nm fluorescence, primary screen (AID 1153); settings: higher = more signal;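 further: score merges spot fluorescence with signal-to-noise ratio from the scanned slide images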
# [13] = plasmodial surface anion channel blockers, osmotic lysis – cell-based, P. falciparum Indochina, OD700, 1 h, primary screen (AID 1154); settings: P. falciparum Indochina infected RBC osmotic lysis, higher = more signal, called active from +8 up or from −8 down
# [14] = plasmodial surface anion channel blockers, osmotic lysis – cell-based, P. falciparum Indochina, OD700, 2 h, primary screen (AID 1155);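 further: lysis reports solute entry through the parasite surface anion channel PSAC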; settings: P. falciparum Indochina infected erythrocytes, higher = more signal, called active from +8 up or from −8 down
# [15] = changes in parasitized red cell lysis, either direction – P. falciparum Indochina, OD700, 3 h, PSAC antagonist project, primary screen (AID 1156); settings: P. falciparum-infected erythrocytes, osmotic lysis, higher = more signal, called active from +8 up or from −8 down
# [16] = plasmodial surface anion channel blockers, osmotic lysis – cell-based, P. falciparum Indochina, OD700, 18 h, primary screen (AID 1157); settings: P. falciparum Indochina infected erythrocytes, osmotic lysis OD700, 18 h; higher = more signal, called active from +8 up or from −8 down
# [17] = S6 kinase pathway phospho-S6 level changes – cell-based, A549, cytoblot, luminescence, serum-stimulated, primary screen (AID 1158); settings: 5 h, higher = more signal;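 further: serum-stimulated A549 lung adenocarcinoma cells; signal is phosphorylated S6 detected by cytoblot immunostaining with HRP secondary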
# [18] = target: NADPH oxidase 2 (Homo sapiens) (UniProt P04839); test: compounds shifting NOX2 Amplex Red fluorescence – cell-based, HEK293-NOX2, PMA-stimulated, NOX inhibitor project, primary screen (AID 1159); settings: 45 min, higher = more signal, called active from +8 up or from −8 down; further: test concentration not given here
# [19] = target: NADPH oxidase 4 (Homo sapiens) (UniProt Q9NPH5); test: compounds shifting NOX4 Amplex Red fluorescence – cell-based, HEK293-NOX4, tetracycline-induced, NOX inhibitor project, primary screen (AID 1160); settings: HEK293-NOX4, Amplex Red H2O2 fluorescence, 45 min; higher = more signal, called active from +8 up or from −8 down
# [20] = target: NADPH oxidase 5 (Homo sapiens) (UniProt Q96PH1); test: compounds shifting NOX5 Amplex Red fluorescence – cell-based, HEK293-NOX5, NOX inhibitor project, primary screen (AID 1161); settings: HEK293-NOX5, ionomycin, 45 min, higher = more signal
# Sequence of NADPH oxidase 5 (Homo sapiens) (Q96PH1 whole entry, looked up): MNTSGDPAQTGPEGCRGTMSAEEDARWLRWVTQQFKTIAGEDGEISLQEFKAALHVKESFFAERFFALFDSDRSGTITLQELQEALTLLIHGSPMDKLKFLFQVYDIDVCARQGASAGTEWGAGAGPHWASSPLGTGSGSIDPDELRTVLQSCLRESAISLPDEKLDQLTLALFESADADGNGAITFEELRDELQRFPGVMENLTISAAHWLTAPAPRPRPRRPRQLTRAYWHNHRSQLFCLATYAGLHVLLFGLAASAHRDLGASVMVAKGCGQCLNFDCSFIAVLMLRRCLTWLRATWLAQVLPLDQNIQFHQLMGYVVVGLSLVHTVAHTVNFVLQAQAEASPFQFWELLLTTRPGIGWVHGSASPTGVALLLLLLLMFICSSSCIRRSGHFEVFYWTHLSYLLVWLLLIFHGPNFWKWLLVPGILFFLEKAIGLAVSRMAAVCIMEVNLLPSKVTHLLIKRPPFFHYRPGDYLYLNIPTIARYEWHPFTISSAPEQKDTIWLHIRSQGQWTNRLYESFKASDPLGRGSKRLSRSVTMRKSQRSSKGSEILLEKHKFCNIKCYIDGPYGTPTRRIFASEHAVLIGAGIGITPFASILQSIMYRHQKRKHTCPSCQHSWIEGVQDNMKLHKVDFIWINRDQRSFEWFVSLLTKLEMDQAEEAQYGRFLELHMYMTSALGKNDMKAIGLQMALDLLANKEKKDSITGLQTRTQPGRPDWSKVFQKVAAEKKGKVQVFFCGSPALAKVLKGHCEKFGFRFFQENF
# Sequence of Streptavidin (Streptomyces avidinii) (P22629 whole entry, looked up): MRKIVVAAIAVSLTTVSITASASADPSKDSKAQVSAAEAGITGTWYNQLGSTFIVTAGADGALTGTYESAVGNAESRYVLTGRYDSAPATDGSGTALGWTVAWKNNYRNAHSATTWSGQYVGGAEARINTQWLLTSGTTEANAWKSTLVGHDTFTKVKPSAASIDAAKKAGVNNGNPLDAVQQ
# Sequence of NADPH oxidase 2 (Homo sapiens) (P04839 whole entry, looked up): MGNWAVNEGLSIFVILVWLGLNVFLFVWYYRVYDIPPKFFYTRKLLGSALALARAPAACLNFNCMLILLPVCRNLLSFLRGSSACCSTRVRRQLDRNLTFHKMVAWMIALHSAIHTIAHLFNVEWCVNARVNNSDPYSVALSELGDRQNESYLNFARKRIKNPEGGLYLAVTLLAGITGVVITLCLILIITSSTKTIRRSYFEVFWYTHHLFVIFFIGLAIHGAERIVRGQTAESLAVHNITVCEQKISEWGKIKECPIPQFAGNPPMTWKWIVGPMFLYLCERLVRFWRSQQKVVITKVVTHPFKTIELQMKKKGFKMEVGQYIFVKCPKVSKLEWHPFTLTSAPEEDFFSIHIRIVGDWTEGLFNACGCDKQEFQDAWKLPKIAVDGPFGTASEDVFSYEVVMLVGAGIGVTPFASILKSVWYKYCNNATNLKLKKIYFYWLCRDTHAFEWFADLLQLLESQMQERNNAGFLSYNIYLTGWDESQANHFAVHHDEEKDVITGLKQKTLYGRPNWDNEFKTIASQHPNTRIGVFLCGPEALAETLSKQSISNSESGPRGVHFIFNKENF
# Sequence of NADPH oxidase 4 (Homo sapiens) (Q9NPH5 whole entry, looked up): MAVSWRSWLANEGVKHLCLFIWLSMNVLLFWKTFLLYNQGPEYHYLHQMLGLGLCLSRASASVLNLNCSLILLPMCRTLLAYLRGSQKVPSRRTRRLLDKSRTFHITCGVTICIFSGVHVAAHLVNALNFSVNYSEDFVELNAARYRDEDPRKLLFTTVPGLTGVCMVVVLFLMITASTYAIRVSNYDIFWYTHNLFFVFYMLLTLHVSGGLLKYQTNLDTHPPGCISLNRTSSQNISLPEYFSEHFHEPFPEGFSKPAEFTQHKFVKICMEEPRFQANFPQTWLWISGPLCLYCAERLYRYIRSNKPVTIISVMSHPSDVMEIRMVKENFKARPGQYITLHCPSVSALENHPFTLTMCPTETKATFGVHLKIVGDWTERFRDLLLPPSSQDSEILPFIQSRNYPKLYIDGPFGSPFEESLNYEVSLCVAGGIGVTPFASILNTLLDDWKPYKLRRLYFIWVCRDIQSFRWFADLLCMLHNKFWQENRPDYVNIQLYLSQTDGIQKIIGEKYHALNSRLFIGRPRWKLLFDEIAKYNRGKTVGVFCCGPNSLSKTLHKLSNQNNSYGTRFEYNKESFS
# Sequence of Torsin-1A (Homo sapiens) (O14656 whole entry, looked up): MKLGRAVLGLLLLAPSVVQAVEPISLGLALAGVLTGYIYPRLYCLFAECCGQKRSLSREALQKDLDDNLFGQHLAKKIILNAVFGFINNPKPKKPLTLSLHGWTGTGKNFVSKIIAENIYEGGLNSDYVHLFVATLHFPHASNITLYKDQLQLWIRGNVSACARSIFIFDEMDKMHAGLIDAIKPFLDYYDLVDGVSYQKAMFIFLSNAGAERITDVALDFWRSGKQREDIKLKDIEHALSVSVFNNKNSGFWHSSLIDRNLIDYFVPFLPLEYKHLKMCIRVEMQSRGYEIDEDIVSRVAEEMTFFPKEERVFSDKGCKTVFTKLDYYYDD
smiles,measurement,setting,value
COC(=O)[C@@]1(CCC(=O)OC(C)(C)C)N=C(c2ccc(OCCCO)cc2)O[C@H]1c1ccccc1,composite z-score,[1],0.762
same,z-score,[2],-3.61 (inactive)
same,z-score,[3],-0.24 (inactive)
same,z-score,[4],2.25 (inactive)
same,z-score,[5],-2.12 (inactive)
same,composite z-score,[6],-0.888
same,composite z-score,[7],0.0319
same,composite z-score,Torsin-1A (Homo sapiens) [8],-0.831
same,composite z-score,Torsin-1A (Homo sapiens) [9],-0.275
same,composite z-score,[10],0.443
same,z-score,[11],-1.12 (inactive)
same,composite z-score,[12],-0.009
same,z-score,[13],26 (active)
same,z-score,[14],14.9 (active)
same,z-score,[15],2.32 (inactive)
same,z-score,[16],1.89 (inactive)
same,z-score,[17],0.197
same,z-score,[18],-2.39 (inactive)
same,z-score,[19],-0.204 (inactive)
same,z-score,[20],-2.57
CCCCC(=C=CC[C@H](O)c1cccc(OCCO)c1)C[C@H](O)c1ccccn1,composite z-score,[1],0.11
same,z-score,[2],-2.42 (inactive)
same,z-score,[3],-0.478 (inactive)
same,z-score,[4],0.685 (inactive)
same,z-score,[5],-0.738 (inactive)
same,composite z-score,[6],0.329
same,composite z-score,[7],-0.101
same,composite z-score,Torsin-1A (Homo sapiens) [8],0.147
same,composite z-score,Torsin-1A (Homo sapiens) [9],0.704
same,composite z-score,[10],0.577
same,z-score,[11],1.81 (inactive)
same,composite z-score,[12],-0.272
same,z-score,[13],13.6 (active)
same,z-score,[14],0.938 (inactive)
same,z-score,[15],1.09 (inactive)
same,z-score,[16],-0.676 (inactive)
same,z-score,[17],1.54
same,z-score,[18],-1.12 (inactive)
same,z-score,[19],-0.337 (inactive)
same,z-score,[20],-1.75
OCCCC1=CC(C2CC2)N(Cc2cccc(OC(F)(F)F)c2)CC1 (stereo not given),composite z-score,[1],-0.416
same,z-score,[2],-0.28 (inactive)
same,z-score,[3],0.129 (inactive)
same,z-score,[4],0.0882 (inactive)
same,z-score,[5],0.0103 (inactive)
same,composite z-score,[6],-0.753
same,composite z-score,[7],-0.213
same,composite z-score,Torsin-1A (Homo sapiens) [8],-0.176
same,composite z-score,Torsin-1A (Homo sapiens) [9],-0.773
same,composite z-score,[10],1
same,z-score,[11],-0.469 (inactive)
same,composite z-score,[12],-0.0813
same,z-score,[13],1.82 (inactive)
same,z-score,[14],0.539 (inactive)
same,z-score,[15],0.982 (inactive)
same,z-score,[16],0.675 (inactive)
same,z-score,[17],0.473
same,z-score,[18],-1.2 (inactive)
same,z-score,[19],-0.822 (inactive)
same,z-score,[20],-1.48
COc1ccc(NC(=O)O[C@H]2[C@H](OC(=O)c3cc4ccccc4[nH]3)[C@@H](OC(=O)c3cc4ccccc4[nH]3)[C@@H](OC)O[C@@H]2CO)cc1,composite z-score,[1],0.147
same,z-score,[2],-4.18 (inactive)
same,z-score,[3],-1.65 (inactive)
same,z-score,[4],1.84 (inactive)
same,z-score,[5],-1.1 (inactive)
same,composite z-score,[6],-0.342
same,composite z-score,[7],-0.0044
same,composite z-score,Torsin-1A (Homo sapiens) [8],-0.0863
same,composite z-score,Torsin-1A (Homo sapiens) [9],0.291
same,composite z-score,[10],0.593
same,z-score,[11],0.799 (inactive)
same,composite z-score,[12],-0.0529
same,z-score,[13],2.35 (inactive)
same,z-score,[14],-0.529 (inactive)
same,z-score,[15],0.52 (inactive)
same,z-score,[16],-0.955 (inactive)
same,z-score,[17],1.22
same,z-score,[18],-3.65 (inactive)
same,z-score,[19],-1.18 (inactive)
same,z-score,[20],-4.46
O=C1OCCC=C[C@H]2OC34C=CCN(Cn5nnc6ccccc65)C(=O)[C@H]3N(CCO)C(=O)[C@@H]4C12 (stereo not given in full),composite z-score,[1],-0.83
same,z-score,[2],-0.208 (inactive)
same,z-score,[3],-1.39 (inactive)
same,z-score,[4],-1.3 (inactive)
same,z-score,[5],-0.688 (inactive)
same,composite z-score,[6],-1.48
same,composite z-score,[7],-0.251
same,composite z-score,Torsin-1A (Homo sapiens) [8],-1.01
same,composite z-score,Torsin-1A (Homo sapiens) [9],-1.32
same,composite z-score,[10],-0.61
same,z-score,[11],1.41 (inactive)
same,composite z-score,[12],-0.147
same,z-score,[13],1.03 (inactive)
same,z-score,[14],0.793 (inactive)
same,z-score,[15],1.08 (inactive)
same,z-score,[16],0.601 (inactive)
same,z-score,[17],-0.18
same,z-score,[18],1.55 (inactive)
same,z-score,[19],1.22 (inactive)
same,z-score,[20],1.73
[N-]=[N+]=NCc1ccccc1C[C@@]1(C(=O)NCC(O)CO)N=C(c2ccc(OCCCO)cc2)O[C@@H]1c1ccccc1 (stereo not given in full),composite z-score,[1],0.423
same,z-score,[2],-4.03 (inactive)
same,z-score,[3],0.141 (inactive)
same,z-score,[4],1.8 (inactive)
same,z-score,[5],0.617 (inactive)
same,composite z-score,[6],-0.0302
same,composite z-score,[7],0.0377
same,composite z-score,Torsin-1A (Homo sapiens) [8],0.237
same,composite z-score,Torsin-1A (Homo sapiens) [9],1.14
same,composite z-score,[10],-0.982
same,z-score,[11],0.0346 (inactive)
same,composite z-score,[12],0.237
same,z-score,[13],25.3 (active)
same,z-score,[14],16.3 (active)
same,z-score,[15],-1.11 (inactive)
same,z-score,[16],2.07 (inactive)
same,z-score,[17],-0.11
same,z-score,[18],0.0842 (inactive)
same,z-score,[19],1.28 (inactive)
same,z-score,[20],2.5
CN(C)C(=O)[C@]1(Cc2ccccc2)N=C(c2ccc(OCCCO)cc2)O[C@@H]1c1ccccc1N=[N+]=[N-],composite z-score,[1],0.435
same,z-score,[2],-4.22 (inactive)
same,z-score,[3],0.54 (inactive)
same,z-score,[4],-0.459 (inactive)
same,z-score,[5],-1.58 (inactive)
same,composite z-score,[6],1.06
same,composite z-score,[7],0.143
same,composite z-score,Torsin-1A (Homo sapiens) [8],0.37
same,composite z-score,Torsin-1A (Homo sapiens) [9],0.523
same,composite z-score,[10],0.0841
same,z-score,[11],0.554 (inactive)
same,composite z-score,[12],0.008
same,z-score,[13],32.4 (active)
same,z-score,[14],34.9 (active)
same,z-score,[15],1.96 (inactive)
same,z-score,[16],4.27 (inactive)
same,z-score,[17],0.0986
same,z-score,[18],-1.46 (inactive)
same,z-score,[19],-0.242 (inactive)
same,z-score,[20],-1.36
COC(=O)[C@@]1(Cc2ccc(OC)cc2)[C@H]2c3cc(C(=O)N(C)C)n(Cc4ccc(C(F)(F)F)nc4)c3C[C@H]2CN1C(=O)c1ccccc1,composite z-score,[1],0.24
same,z-score,[2],0.398 (inactive)
same,z-score,[3],-0.123 (inactive)
same,z-score,[4],0.59 (inactive)
same,z-score,[5],1.54 (inactive)
same,composite z-score,[6],0.365
same,composite z-score,[7],0.397
same,composite z-score,Torsin-1A (Homo sapiens) [8],-0.0912
same,composite z-score,Torsin-1A (Homo sapiens) [9],0.0628
same,composite z-score,[10],-0.709
same,z-score,[11],-0.346 (inactive)
same,composite z-score,[12],0.301
same,z-score,[13],0.622 (inactive)
same,z-score,[14],0.315 (inactive)
same,z-score,[15],-0.106 (inactive)
same,z-score,[16],0.471 (inactive)
same,z-score,[17],-0.154
same,z-score,[18],0.152 (inactive)
same,z-score,[19],-1.26 (inactive)
same,z-score,[20],-1.13
